Measurements: PubChem BioAssay (Tox21)
Results filed as inconclusive are left out. Unmarked numbers belong to inactive results. Active and inactive are the calls of the source. Calls come from the whole dose curve.

Assay: p53 small molecule agonists, cell-based qHTS assay with rat liver microsomes: qHTS cell viability counter screen (AID 1963580)
Conditions: p53RE-bla HCT-116 + rat microsomes, ATP viability, 16 h; series mostly up to 66 µM; activity change, negative = cytotoxicity: at the top concentration
Procedure, shortened: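 In HCT-116 cells carrying a p53 response element-bla reporter, compounds were metabolically activated in situ by rat liver microsomes with NADPH over 16 h. Cell ATP content then served as the cytotoxicity measure.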
% is set by controls: 0 for no effect and ±100 for the full control effect; potency is the fitted concentration of half-maximal effect.
Note: nearly all actives have a fitted effect of over 45% in size.

Compound	activity change, negative = cytotoxicity	Potency
CCN(CC)c1ccc2c(C)cc(=O)oc2c1	0.183%	–
C/C=C/C(=O)C1=C(C)C=CCC1(C)C	0.144%	–
CC(C)=CCC/C(C)=C/C#N	2.8%	–
C1CSCCS1	3.66%	–
CCCCCCCCS(=O)(=O)Cl	-1.2%	–
O=C1CC2CC1C1CCCC21 (stereo not drawn)	0.335%	–
NNc1nncc2ccccc12	0.405% [at 13.5 µM]	–
Cc1ccc2oc(=O)ccc2c1	–	inactive
CCC(=O)O[C@@H]1C[C@H]2CC[C@]1(C)C2(C)C	0%	–
OCc1ccccc1	–	inactive
CC1(C)C(C=C(Cl)Cl)C1C(=O)OCc1cccc(Oc2ccccc2)c1 (stereo not drawn)	–	inactive
CCCCC(CC)COCC1CO1 (stereo not drawn)	–	inactive
CC(C)c1ccc(C=O)cc1	0.496%	–
OCCC(F)(F)C(F)(F)C(F)(F)C(F)(F)C(F)(F)C(F)(F)F	0.957%	–
COCCCOc1ccnc(CS(=O)c2nc3ccccc3[nH]2)c1C (stereo not drawn)	–	inactive
OC[C@H]1O[C@@H]2O[C@H]3[C@H](O)[C@@H](O)[C@@H](O[C@H]4[C@H](O)[C@@H](O)[C@@H](O[C@H]5[C@H](O)[C@@H](O)[C@@H](O[C@H]6[C@H](O)[C@@H](O)[C@@H](O[C@H]7[C@H](O)[C@@H](O)[C@@H](O[C@H]8[C@H](O)[C@@H](O)[C@@H](O[C@H]1[C@H](O)[C@H]2O)O[C@@H]8CO)O[C@@H]7CO)O[C@@H]6CO)O[C@@H]5CO)O[C@@H]4CO)O[C@@H]3CO	–	inactive
NC(=O)c1ccccc1Cl	8.8%	–
CC(=O)Nc1ncc([N+](=O)[O-])s1	9.23% [at 30.3 µM]	–
CC(C)(C)NC(N)=O	-9.52%	–

Compound	activity change, negative = cytotoxicity	Potency
NC(=O)CCCCC(N)=O	3.68%	–
Nc1ccc(N)c(Cl)c1	–	inactive
CS(=O)(=O)O	0.262%	–
CCCCCCCCOCCC#N	4.07%	–
O=C(O)c1ccccc1OP(=O)(O)O	0.443% [at 30.3 µM]	–
CCOC(=O)C(C)Oc1ccc(Oc2cnc3cc(Cl)ccc3n2)cc1 (stereo not drawn)	–	inactive
CCOC(=O)CN1CCCC1=O	-10.7% [at 30.3 µM]	–
COS(C)(=O)=O	–	inactive
CC(=O)O[C@H]1C[C@@H]2CC[C@@]1(C)C2(C)C	-0.745%	–
BrC1CCC(Br)C(Br)CCC(Br)C(Br)CCC1Br (stereo not drawn)	–	inactive
O=C(O)c1cc(=O)c2c(OCC(O)COc3cccc4oc(C(=O)O)cc(=O)c34)cccc2o1	–	inactive
C=CC(=O)NC(C)C	1.02%	–
O=S(=O)(O)c1cccc2ccccc12	19.3%	–
CC(C)CCCCCCc1ccc(O)cc1	–	18.5 µM (active)
CN(C)C(=O)Oc1ccc[n+](C)c1	16.1% [at 30.3 µM]	–
O=c1[nH]c(=O)c2cn[nH]c2[nH]1	-9.92%	–
CN(CC1(C)CCCO1)S(=O)(=O)c1ccc(Cl)c(S(N)(=O)=O)c1 (stereo not drawn)	-0.909% [at 30.3 µM]	–
CC(C)(Oc1ccc(CCNC(=O)c2ccc(Cl)cc2)cc1)C(=O)O	–	inactive

Assay: p53 small molecule agonists, cell-based qHTS assay: qHTS cell viability counter screen (AID 1963581)
Conditions: p53RE-bla HCT-116 viability, ATP luminescence, 16 h; series mostly up to 66 µM; activity change, negative = cytotoxicity: at the top concentration
Procedure, shortened: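 Following 5 h attachment, HCT-116 p53RE-bla cells took up compound for 16 h at 37 C; the reporter was read with B/G FRET substrate (2 h RT), and viability then via CellTiter-Glo ATP luminescence.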

Compound	Potency	activity change, negative = cytotoxicity
CCN(CC)c1ccc2c(C)cc(=O)oc2c1	inactive	–
C/C=C/C(=O)C1=C(C)C=CCC1(C)C	–	-0.681%
CC(C)=CCC/C(C)=C/C#N	–	6.3%
C1CSCCS1	–	6.25%
CCCCCCCCS(=O)(=O)Cl	–	0%
O=C1CC2CC1C1CCCC21 (stereo not drawn)	–	15.6%
NNc1nncc2ccccc12	–	-4.89%
Cc1ccc2oc(=O)ccc2c1	inactive	–
CCC(=O)O[C@@H]1C[C@H]2CC[C@]1(C)C2(C)C	–	2.91%
OCc1ccccc1	inactive	–
CC1(C)C(C=C(Cl)Cl)C1C(=O)OCc1cccc(Oc2ccccc2)c1 (stereo not drawn)	inactive	–
CCCCC(CC)COCC1CO1 (stereo not drawn)	inactive	–
CC(C)c1ccc(C=O)cc1	–	10.2%
COCCCOc1ccnc(CS(=O)c2nc3ccccc3[nH]2)c1C (stereo not drawn)	inactive	–
NC(=O)c1ccccc1Cl	–	-0.777%
CC(=O)Nc1ncc([N+](=O)[O-])s1	–	-12.1% [at 30.3 µM]
CC(C)(C)NC(N)=O	–	8.77%
CC(=O)[C@H]1CC[C@H]2[C@@H]3CCC4=CC(=O)CC[C@]4(C)[C@H]3CC[C@]12C	inactive	–

Compound	Potency	activity change, negative = cytotoxicity
NC(=O)CCCCC(N)=O	–	6.07%
Nc1ccc(N)c(Cl)c1	inactive	–
CS(=O)(=O)O	–	-0.579%
CCCCCCCCOCCC#N	–	-17.5%
O=C(O)c1ccccc1OP(=O)(O)O	–	-0.803% [at 30.3 µM]
CCOC(=O)C(C)Oc1ccc(Oc2cnc3cc(Cl)ccc3n2)cc1 (stereo not drawn)	inactive	–
CCOC(=O)CN1CCCC1=O	–	-3.68% [at 30.3 µM]
COS(C)(=O)=O	inactive	–
CC(=O)O[C@H]1C[C@@H]2CC[C@@]1(C)C2(C)C	–	12.5%
BrC1CCC(Br)C(Br)CCC(Br)C(Br)CCC1Br (stereo not drawn)	inactive	–
O=C(O)c1cc(=O)c2c(OCC(O)COc3cccc4oc(C(=O)O)cc(=O)c34)cccc2o1	inactive	–
CC(=O)CC(C)(C)C1CCCCC1	–	-12.9%
O=S(=O)(O)c1cccc2ccccc12	–	4.71%
CC(C)CCCCCCc1ccc(O)cc1	45.8 µM (active)	–
CN(C)C(=O)Oc1ccc[n+](C)c1	–	-15.2% [at 30.3 µM]
O=c1[nH]c(=O)c2cn[nH]c2[nH]1	–	-7.98%
CN(CC1(C)CCCO1)S(=O)(=O)c1ccc(Cl)c(S(N)(=O)=O)c1 (stereo not drawn)	–	-9.9% [at 30.3 µM]
CC(C)(Oc1ccc(CCNC(=O)c2ccc(Cl)cc2)cc1)C(=O)O	–	-7.66% [at 30.3 µM]
